The values below come from the antibiotic and cytotoxicity screens of Wong et al. (2023).

Among all 39,000 compounds or so, about 3,300 (8.5%) were called active. This excerpt belongs to a sample that is enriched for actives.

For the assay, the system named is HepG2. In words: cytotoxicity call (relative viability < 0.9). The settings on record: 10 µM.
With `COc1ccc(S(=O)(=O)Nc2cccc3c2O[C@@H](CN(C)S(=O)(=O)c2ccc(F)cc2)[C@H](C)CN([C@@H](C)CO)C3=O)cc1`, the cytotoxicity call is “inactive”.
In the case of `C[C@@H]1CN([C@@H](C)CO)C(=O)Cc2cc(NC(=O)Nc3ccc(F)cc3)ccc2O[C@@H]1CN(C)CC1CCCCC1`, the cytotoxicity call is “active”.
As for `C[C@H]1CN([C@@H](C)CO)C(=O)c2ccccc2-c2ccccc2CO[C@@H]1CN(C)Cc1ccccc1C(F)(F)F`, the entry is “inactive”; as for `C[C@@H]1CN([C@H](C)CO)C(=O)c2cccc(NS(C)(=O)=O)c2O[C@H]1CN(C)C(=O)Nc1ccc2c(c1)OCO2`, “inactive”; as for `COc1ccc(NC(=O)Nc2ccc3c(c2)C(=O)N([C@H](C)CO)C[C@@H](C)[C@@H](CN(C)S(=O)(=O)c2cccs2)OCCCC[C@H](C)O3)cc1`, “inactive”.
In the case of `Cc1ccc(S(=O)(=O)N(C)C[C@@H]2OCCCC[C@H](C)Oc3ccc(NC(=O)Nc4ccc(C(F)(F)F)cc4)cc3C(=O)N([C@@H](C)CO)C[C@@H]2C)cc1`, the cytotoxicity call is “inactive”.
Turning to `C[C@H]1CN([C@@H](C)CO)C(=O)Cc2cc(NC(=O)Cc3cn(C)c4ccccc34)ccc2O[C@H]1CN(C)Cc1ccc(Oc2ccccc2)cc1`, the cytotoxicity call is “active”.
As for `C[C@H](CO)N1C[C@H](C)[C@@H](CN(C)Cc2ccc(C(F)(F)F)cc2)Oc2ccc(NC(=O)Cc3ccccc3)cc2C1=O`, the entry is “inactive”.
For the molecule `C[C@H](CO)N1C[C@H](C)[C@H](CN(C)Cc2ccc3c(c2)OCO3)OCCCC[C@H](C)Oc2ccc(NS(=O)(=O)c3ccc(Cl)cc3)cc2C1=O`, the cytotoxicity call is “inactive”.
For `C[C@@H]1CN([C@@H](C)CO)C(=O)c2cccc(NC(=O)c3nc4ccccc4s3)c2O[C@@H]1CN(C)CC1CCCCC1`, the cytotoxicity call was “active”.
As for `C[C@H]1CCCCO[C@H](CN(C)C(=O)NC2CCCCC2)[C@@H](C)CN([C@@H](C)CO)C(=O)c2cc(NC(=O)c3ccncc3)ccc2O1`, the cytotoxicity call was “inactive”.
As for `C[C@H]1CN([C@@H](C)CO)C(=O)Cc2cc(NC(=O)Nc3ccc4c(c3)OCO4)ccc2O[C@@H]1CN(C)Cc1ccc(Oc2ccccc2)cc1`, the entry is “inactive”; as for `CC1(C)NC(=O)N(c2ccc([N+](=O)[O-])c(C(F)(F)F)c2)C1=O`, “inactive”.
For `C[C@@H]1CN([C@@H](C)CO)C(=O)Cc2cc(NC(=O)Nc3ccc(F)cc3)ccc2O[C@H]1CN(C)Cc1ccc(Cl)c(Cl)c1`, the cytotoxicity call was “active”.
On to `Cc1ccc(S(=O)(=O)Nc2ccc3c(c2)C(=O)N([C@@H](C)CO)C[C@H](C)[C@H](CN(C)Cc2ccc(C(F)(F)F)cc2)OCCCC[C@@H](C)O3)cc1`, for which the cytotoxicity call is “inactive”.
Turning to `OC[C@H]1CC[C@@H]2O[C@H](CCc3ccc(C#CCc4ccccc4)cc3)[C@H](n3cc(-c4ccccc4)nn3)C[C@@H]2O1`, the cytotoxicity call was “inactive”.
Consider `CCS(=O)(=O)N1C[C@]2(CN(Cc3cc(ccc3F)F)C2)c2c(n(c3cc(ccc23)OC)C)[C@H]1CO`, for which the cytotoxicity call was “inactive”.
Take `C[C@H](CO)N1C[C@H](C)[C@@H](CN(C)C(=O)Nc2ccc3c(c2)OCO3)OCCCC[C@H](C)Oc2ccc(NC(=O)Nc3cccc4ccccc34)cc2C1=O`: the cytotoxicity call was “inactive”.
On to `CCCCc1nc(-c2ccc(OCCCN(CC)CC)cc2)cn1-c1ccc(Oc2ccc(Cl)cc2)cc1`, for which the cytotoxicity call was “active”.
As for `C[C@H](CO)N1C[C@H](C)[C@@H](CN(C)Cc2ccc3c(c2)OCO3)OCc2ccccc2-c2c(n(C)c3ccccc23)C1=O`, the entry is “inactive”; as for `Cc1ccc(S(=O)(=O)Nc2ccc3c(c2)C(=O)N(C)[C@H]2CC[C@@H](CC(=O)NCCc4ccncc4)O[C@@H]2CO3)cc1`, “inactive”.
`C[C@@H]1CN([C@H](C)CO)C(=O)c2cc(NS(=O)(=O)c3ccc(F)cc3)ccc2O[C@@H]1CN(C)Cc1ccncc1`: the cytotoxicity call is “inactive”.
With `O=C(C[C@@H]1CC[C@H]2[C@@H](COC[C@@H](O)CN2C(=O)c2ccc3c(c2)OCO3)O1)NCCN1CCCCC1`, the cytotoxicity call was “active”.
In the case of `C[C@@H]1CCCCO[C@@H](CN(C)C(=O)CCC(F)(F)F)[C@H](C)CN([C@H](C)CO)C(=O)c2cc(NC(=O)NC3CCCCC3)ccc2O1`, the cytotoxicity call is “inactive”.
Consider `C[C@H]1CCCCO[C@H](CN(C)C(=O)NC2CCCCC2)[C@@H](C)CN([C@@H](C)CO)C(=O)c2cc(NC(=O)Nc3ccc(F)cc3)ccc2O1`, for which the cytotoxicity call is “inactive”.
As to `COCC#Cc1cnc2c(c1)C(=O)N([C@H](C)CO)C[C@H](C)[C@H](CN(C)C(=O)CN1CCOCC1)O2`, the cytotoxicity call is “inactive”.
As for `COc1ccc([Si](C)(C)[C@H]2[C@H](CC(=O)N3Cc4ccccc4C[C@H]3CO)O[C@@]3(C(=O)N(Cc4ccc(N5CCOC5=O)cc4)c4ccccc43)[C@@H]2C)cc1`, the entry is “active”; as for `COCCOC(=O)N1C(=O)[C@@]2(c3cc(C#CC4(O)CCCCCC4)ccc31)[C@H](c1ccc(OCCO)cc1)N1[C@H](c3ccccc3)[C@H](c3ccccc3)OC(=O)[C@H]1[C@@H]2C(N)=O`, “inactive”; as for `O=c1[nH]c2cc(C(F)(F)F)c(N3CCOCC3)cc2n(CP(=O)(O)O)c1=O`, “inactive”.
`C[C@@H]1CN([C@@H](C)CO)C(=O)c2cc(/C=C/c3ccccc3)cnc2O[C@@H]1CN(C)C(=O)CN1CCOCC1`: the cytotoxicity call was “inactive”.
For `C[C@@H]1CCCCO[C@H](CN(C)Cc2ccccc2)[C@@H](C)CN([C@@H](C)CO)C(=O)c2cc(NC(=O)Nc3ccc(F)cc3)ccc2O1`, the cytotoxicity call was “inactive”.
With `O=C(C[C@H]1C=C[C@H](NC(=O)Cc2ccccn2)[C@@H](CO)O1)NCCc1ccncc1`, the cytotoxicity call was “inactive”.
Turning to `CO/N=C(\C(=O)N[C@@H]1C(=O)N2C(C(=O)O)=C(CSC(=O)c3ccco3)CS[C@H]12)c1csc(N)n1`, the cytotoxicity call is “inactive”.
As to `C[C@@H]1CCCCO[C@H](CN(C)Cc2ccc(C(F)(F)F)cc2)[C@H](C)CN([C@@H](C)CO)C(=O)c2cc(NC(=O)C3CCCCC3)ccc2O1`, the cytotoxicity call was “active”.
With `O=C(/C=c1/nc2c([nH]c1=O)=NON2)c1ccccc1`, the cytotoxicity call was “inactive”.
As to `Cc1ccc(S(=O)(=O)N(C)C[C@H]2OCCCC[C@@H](C)Oc3ccc(NC(=O)NC4CCCCC4)cc3C(=O)N([C@@H](C)CO)C[C@H]2C)cc1`, the cytotoxicity call is “inactive”.
As to `COc1ccccc1-c1cnc2c(c1)C(=O)N([C@@H](C)CO)C[C@H](C)[C@@H](CN(C)C(=O)c1ccncc1)O2`, the cytotoxicity call was “inactive”.
For `C[C@@H]1CN([C@H](C)CO)C(=O)c2cc(NC(=O)Nc3ccc4c(c3)OCO4)ccc2O[C@@H](C)CCCCO[C@H]1CN(C)Cc1ccc2c(c1)OCO2`, the cytotoxicity call was “inactive”.
Regarding `C[C@H]1CN([C@@H](C)CO)C(=O)c2cccc(NC(=O)Nc3ccc(C(F)(F)F)cc3)c2O[C@@H]1CN(C)Cc1ccc(Cl)c(Cl)c1`, the cytotoxicity call is “active”.
Take `COc1ccc(-c2cnc3c(c2)C(=O)N([C@H](C)CO)C[C@@H](C)[C@@H](CN(C)C(=O)Cc2ccccn2)O3)cc1`: the cytotoxicity call is “inactive”.
